Values joined by “and” are separate entries in the source; they are usually repeats but may differ in a detail not shown here. Equal entries are not always repeated. About 2,000 (36%) of roughly 5,500 compounds were called active. Roughly 18% stayed inconclusive and do not appear here. Cut-off read from the data, not from the text of the source: active = normalized growth mostly below about 0.91 (no sharp cut-off); inconclusive = no clear call, values can overlap the other calls; inactive = mostly above about 0.92. This is one part of the list.
Test: chemical genetic growth profiling, strain panel (AID 1159580);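 note: tested at 20 µM; growth read once vehicle control cultures reached saturation at 30 °C; 1 = growth at the plate median or of vehicle wells; lower values mean less growth of the strain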
Settings: S. cerevisiae deletion strains, growth OD

Measured: normalized growth

Cc1ccc(S(=O)(=O)NC(=O)NN2CCCCCC2)cc1
inactive: locus YAL013W, strain DEP1, stronger effect = lower value 0.996 | locus YAL021C, strain ccr4, stronger effect = lower value 0.999 | locus YAL026C, strain drs2, stronger effect = lower value 0.974 | locus YAL030W, strain snc1, stronger effect = lower value 0.991 | locus YAL040C, strain CLN3, stronger effect = lower value 1.05 | locus YBL061C, strain skt5, stronger effect = lower value 0.986 | locus YBR009C, strain hhf1, stronger effect = lower value 0.994 | locus YBR021W, strain FUR4, stronger effect = lower value 0.986 | locus YBR023C, strain chs3, stronger effect = lower value 0.981 | locus YBR171W, strain sec66, stronger effect = lower value 0.99 | locus YBR229C, strain ROT2, stronger effect = lower value 0.995 | locus YBR231C, strain swc5, stronger effect = lower value 0.999 | locus YBR279W, strain paf1, stronger effect = lower value 0.994 | locus YCL011C, strain gbp2, stronger effect = lower value 0.987 | locus YCL016C, strain dcc1, stronger effect = lower value 0.953 | locus YCL029C, strain bik1, stronger effect = lower value 0.99 | locus YCL061C, strain MRC1 (second series), stronger effect = lower value 0.998 | locus YCL069W, strain vba3, stronger effect = lower value 0.986 | locus YCR088W, strain abp1, stronger effect = lower value 0.984 | locus YDL005C, strain med2, stronger effect = lower value 0.989 | locus YDL035C, strain GPR1, stronger effect = lower value 0.997 | locus YDL040C, strain nat1, stronger effect = lower value 0.991 | locus YDL074C, strain BRE1, stronger effect = lower value 1.06 | locus YDL101C, strain DUN1, stronger effect = lower value 0.997 | locus YDL134C, strain PPH21, stronger effect = lower value 0.987 | locus YDL185W, strain tfp1, stronger effect = lower value 0.983 | locus YDL192W, strain arf1, stronger effect = lower value 0.988 | locus YDR001C, strain nth1, stronger effect = lower value 0.986 | locus YDR069C, strain doa4, stronger effect = lower value 1 | locus YDR101C, strain arx1, stronger effect = lower value 0.989 | locus YDR137W, strain rgp1, stronger effect = lower value 0.932 | locus YDR150W, strain NUM1, stronger effect = lower value 1 | locus YDR159W, strain sac3, stronger effect = lower value 0.969 | locus YDR162C, strain NBP2, stronger effect = lower value 0.999 | locus YDR195W, strain ref2 0.996 | locus YDR297W, strain sur2, stronger effect = lower value 1 | locus YDR318W, strain mcm21, stronger effect = lower value 0.977 | locus YDR334W, strain swr1, stronger effect = lower value 0.978 | locus YDR335W, strain msn5, stronger effect = lower value 0.973 | locus YDR363W, strain ESC2, stronger effect = lower value 1.01 | locus YDR388W, stronger effect = lower value 0.985 | locus YDR392W, strain spt3, stronger effect = lower value 0.861 | locus YDR502C, strain sam2, stronger effect = lower value 0.991 | locus YEL003W, strain gim4, stronger effect = lower value 1.01 | locus YEL037C, strain rad23, stronger effect = lower value 0.975 | locus YEL061C, strain CIN8 (second series), stronger effect = lower value 1 | locus YEL061C, strain CIN8, stronger effect = lower value 1 | locus YER002W, strain NOP16, stronger effect = lower value 1 | locus YER015W, strain faa2, stronger effect = lower value 1 | locus YER016W, strain bim1, stronger effect = lower value 0.976 | locus YER110C, stronger effect = lower value 0.988 | locus YER111C, strain swi4, stronger effect = lower value 0.987 | locus YER155C, strain BEM2 (second series), stronger effect = lower value 0.972 | locus YER155C, strain BEM2, stronger effect = lower value 0.988 | locus YER167W, strain BCK2, stronger effect = lower value 0.984 | locus YFR010W, strain ubp6, stronger effect = lower value 1.02 | locus YGL078C, strain dbp3, stronger effect = lower value 0.987 | locus YGL086W, strain mad1, stronger effect = lower value 0.999 | locus YGL167C, strain pmr1, stronger effect = lower value 0.992 | locus YGL173C, strain kem1, stronger effect = lower value 0.998 | locus YGL227W, strain vid30, stronger effect = lower value 1.01 | locus YGL240W, strain doc1, stronger effect = lower value 1 | locus YGL248W, strain PDE1, stronger effect = lower value 1 | locus YGL253W, strain hxk2, stronger effect = lower value 1.02 | locus YGR078C, strain PAC10, stronger effect = lower value 1.04 and 0.986 | locus YGR135W, strain pre9, stronger effect = lower value 0.965 | locus YGR229C, strain SMI1, stronger effect = lower value 1.01 and 1.05 | locus YGR252W, strain gcn5, stronger effect = lower value 0.96 | locus YHR013C, strain ard1, stronger effect = lower value 0.966 | locus YHR027C, strain rpn1, stronger effect = lower value 1 | locus YHR030C, strain SLT2, stronger effect = lower value 0.992 and 1.02 | locus YHR079C, strain IRE1 (second series), stronger effect = lower value 0.988 | locus YHR079C, strain IRE1, stronger effect = lower value 1.02 | locus YHR094C, strain hxt1, stronger effect = lower value 0.98 | locus YHR129C, strain ARP1, stronger effect = lower value 0.993 | locus YHR142W, strain chs7, stronger effect = lower value 0.986 | locus YHR200W, strain rpn10, stronger effect = lower value 0.984 | locus YIL066C, strain RNR3, stronger effect = lower value 1 | locus YIL073C, strain SPO22, stronger effect = lower value 0.925 | locus YIL125W, strain kgd1, stronger effect = lower value 0.982 | locus YIR030C, strain dcg1, stronger effect = lower value 0.978 | locus YJL092W, strain hpr5, stronger effect = lower value 0.991 | locus YJL095W, strain BCK1 (second series), stronger effect = lower value 0.982 | locus YJL095W, strain BCK1, stronger effect = lower value 1.03 and 1.02 | locus YJL115W, strain asf1, stronger effect = lower value 0.979 | locus YJL129C, strain trk1, stronger effect = lower value 0.952 | locus YJL134W, strain LCB3, stronger effect = lower value 0.995 | locus YJL154C, strain vps35, stronger effect = lower value 0.989 | locus YJL164C, strain tpk1, stronger effect = lower value 0.991 | locus YJL166W, strain qcr8, stronger effect = lower value 0.997 | locus YJL168C, strain set2, stronger effect = lower value 0.987 | locus YJL187C, strain SWE1 (second series), stronger effect = lower value 1.02 | locus YJL187C, strain SWE1, stronger effect = lower value 0.992 | locus YJR043C, strain POL32, stronger effect = lower value 1.02 | locus YJR066W, strain TOR1, stronger effect = lower value 0.948
